Assay outcomes as filed in PubChem.
Shiga toxin inh = inhibitors of Shiga toxin in Vero cells; Vero cells, Shiga toxin protein synthesis inhibition reporter; inhibition, % at 38.7 µM; hit rate 9.2% among 290,000; AID 2315; in the data active = inhibition mostly above about 28%, no sharp cut-off; inactive = mostly below about 43%; also: 0% is about no effect
CHX counter = affects cycloheximide protein synthesis inhibition readout, counter-screen | cell reporter, cycloheximide protein synthesis inhibition counterscreen | max response, % | hit rate 12% among 300,000; in the data active = max response mostly above about 13%, no sharp cut-off; inactive = mostly below about 14%; also: read at 38.3 µM for the half of the compounds with a filed dose; 0% is about no effect
AmpC no deterg = inhibitors of E. coli AmpC beta-lactamase without detergent. hit rate 0.52% among 330,000. P00811. Potency, µM (highest dose often 57.1 µM), inactives show at the highest dose activity change, negative = inhibition, most hits filed as inhibitors. AmpC nitrocefin hydrolysis, absorbance 480 nm, 0.0001% Triton;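 also: potency is read from the fitted curve at half-maximal effect; plate controls were no compound for no effect and no enzyme for full effect; nearly all actives have a fitted effect of over 20% in size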
Target sequence (P00811 whole entry, looked up): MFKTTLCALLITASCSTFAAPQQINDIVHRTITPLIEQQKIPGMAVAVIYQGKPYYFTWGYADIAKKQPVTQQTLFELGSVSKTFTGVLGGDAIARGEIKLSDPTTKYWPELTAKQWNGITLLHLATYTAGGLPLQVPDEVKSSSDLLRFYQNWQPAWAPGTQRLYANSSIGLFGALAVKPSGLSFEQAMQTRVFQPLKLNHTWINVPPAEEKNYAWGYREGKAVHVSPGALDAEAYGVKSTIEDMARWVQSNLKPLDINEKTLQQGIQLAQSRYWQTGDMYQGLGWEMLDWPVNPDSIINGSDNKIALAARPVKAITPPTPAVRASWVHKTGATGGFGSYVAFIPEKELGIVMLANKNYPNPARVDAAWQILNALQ
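20 mM phosphate pH 7.0 + 0.01% (detergent screen) or 0.0001% Triton X-100; 5.3 nM AmpC reagent; cpd preinc 15 min RT; nitrocefin (800 uM stock) to start; A480 q20 s × 4 min; Activity was normalised to no-enzyme and no-compound control wells.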
AmpC detergent = blocks E. coli AmpC beta-lactamase in detergent assay; P00811; AmpC hydrolysis of nitrocefin, absorbance 480 nm, 0.01% Triton; Potency, µM (top dose mostly 114 µM), for inactives: at the top dose activity change, negative = inhibition, hits mostly inhibitors; hit rate 0.041% among 370,000; AID 485294;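 also: potency is read from the fitted curve at half-maximal effect; 0% = no-compound wells and -100% = no-enzyme wells; nearly all actives have a fitted effect of over 25% in size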
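20 mM phosphate pH 7.0 + 0.01% (detergent screen) or 0.0001% Triton X-100; 5.3 nM AmpC reagent; cpd preinc 15 min RT; nitrocefin (800 uM stock) to start; A480 q20 s × 4 min; Activity was normalised to no-enzyme and no-compound control wells.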
AMA1-RON2 inh = inhibitors of Plasmodium falciparum AMA1-RON2 interaction. AlphaScreen AMA1-biotinylated RON2 peptide binding. Potency, µM (series often up to 58.2 µM), for inactives: at the highest dose activity change, negative = inhibition, most hits filed as inhibitors. hit rate 0.2% among 360,000. AID 720542;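 also: potency is read from the fitted curve at half-maximal effect; 0% = vehicle wells and -100% = peptide control; nearly all actives have a fitted effect of over 45% in size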
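AMA1 (3D7) with his tag at 25 nM final met compounds first, then biotinylated RON2 peptide at 25 nM; detection used donor plus acceptor beads, 10 µg/mL apiece, read by AlphaScreen after 30 min at room temperature.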
SARS PLpro yeast = inhibitors of SARS-CoV papain-like protease in yeast. S. cerevisiae expressing SARS-CoV PLpro, growth rescue. Potency, µM (titrated, usually from 32.9 µM), for inactives: at the highest dose activity, positive = growth rescue, most hits filed as activators. hit rate 0.19% among 330,000; calls by dose curve; also: potency is read from the fitted curve at half-maximal effect; 0% is about no effect; nearly all actives have a fitted effect of over 55% in size
An asterisk follows results filed as active; ? = inconclusive; . = no result given; + = active, no number; [ ] = dose if it differs, or a comment. This excerpt belongs to a sample that is enriched for hits. Unless noted, calls follow the shape of the dose curve; as a rule, active = well fitted curve in the direction sought with a large enough effect; inconclusive = small, poorly fitted or top-dose-only effect, or another doubt; inactive = no such curve, though single readings can be large; an effect the other way counts as inactive or inconclusive.

SMILES	Shiga toxin inh	CHX counter	AmpC no deterg	AmpC detergent	AMA1-RON2 inh	SARS PLpro yeast
CC(=O)Nc1ccc(Nc2nc(C)nc3c2oc2ccccc23)cc1	1	1	-7%	-12%	-16%	1%
CCNC(=S)NNC(=O)c1ccoc1C	-5	-3	-19%	-2%	54%	6%
O=C(Cc1ccc2ccccc2c1)Nc1ccccc1Br	5	1	-9%	-15%	-20%	1%
N/C(=N\OC(=O)c1ccc2ccccc2c1)c1cccc([N+](=O)[O-])c1	+	39*	-2%	1%	2%[2.32 µM]	-9%
COc1ccc(C(=O)Oc2ccc(C(C)=O)cc2)c(OC)c1	56	30*	33%	?	2%	-1%
Cc1ccc2cc3cc(C(=O)NC4CCCCC4)oc3nc2c1	13	17	-36%	-1%	2%	25%
CCOC(=O)c1sc(NC(=O)C2c3ccccc3Oc3ccccc32)c(C(=O)OCC)c1C	.	.	.	-4%	.	.
O=C(Nc1nsc(-c2ccccc2)n1)c1cccs1	37*	25*	-27%	5%	7%	-31%
